# How the values were obtained:
# Experiment in all cases: DAPPL (digital affinity profiling via proximity ligation, sequencing); 10 mM Tris-HCl pH 7.5, 50 mM NaCl, 1 mM DTT, 4% glycerol, room temperature, 30 min; GST-TFs on glutathione beads, 16-mer random dsDNA library, 0.1% formaldehyde crosslink after washing; high values mean tight binding
# FLI1 = biological target: T1, FLI1 (Homo sapiens, UniProt Q01543 1-452); details: protein: recombinant; tags: N-terminal GST; dsDNA, one strand shown
# T1 sequence: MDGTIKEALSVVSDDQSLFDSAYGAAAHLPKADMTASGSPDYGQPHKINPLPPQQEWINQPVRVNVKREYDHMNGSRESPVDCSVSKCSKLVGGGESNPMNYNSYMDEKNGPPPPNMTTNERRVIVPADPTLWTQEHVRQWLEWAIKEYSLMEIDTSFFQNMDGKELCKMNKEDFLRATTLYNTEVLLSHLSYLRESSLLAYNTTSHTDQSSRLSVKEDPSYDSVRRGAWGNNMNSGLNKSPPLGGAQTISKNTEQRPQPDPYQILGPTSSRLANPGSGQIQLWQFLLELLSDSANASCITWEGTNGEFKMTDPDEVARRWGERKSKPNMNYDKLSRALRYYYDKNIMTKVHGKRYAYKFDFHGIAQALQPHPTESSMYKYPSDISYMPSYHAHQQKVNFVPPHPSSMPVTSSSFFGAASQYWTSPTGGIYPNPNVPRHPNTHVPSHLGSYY
# Outline: (§1)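 Human transcription factors carrying a GST fusion were produced in yeast, bound to glutathione beads, tagged with DNA barcodes and pooled together with a tag-only sample. Each pool was held with 200 nmole of a random double-stranded 16-mer DNA library in Tris/NaCl/DTT/glycerol buffer for 30 min at room temperature, then washed, crosslinked in 0.1% formaldehyde, proximity-ligated with BsaI/T4 ligase (1 h, 37 °C), PCR-amplified and sequenced on an Illumina NextSeq500. Binding signal is the read frequency of each hexamer for a given factor divided by its frequency in the tag-only sample.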
# ELK1 = biological target: T2, ELK1 (Homo sapiens, UniProt P19419 1-428); details: protein: recombinant; tags: N-terminal GST; dsDNA, one strand shown
# T2 sequence: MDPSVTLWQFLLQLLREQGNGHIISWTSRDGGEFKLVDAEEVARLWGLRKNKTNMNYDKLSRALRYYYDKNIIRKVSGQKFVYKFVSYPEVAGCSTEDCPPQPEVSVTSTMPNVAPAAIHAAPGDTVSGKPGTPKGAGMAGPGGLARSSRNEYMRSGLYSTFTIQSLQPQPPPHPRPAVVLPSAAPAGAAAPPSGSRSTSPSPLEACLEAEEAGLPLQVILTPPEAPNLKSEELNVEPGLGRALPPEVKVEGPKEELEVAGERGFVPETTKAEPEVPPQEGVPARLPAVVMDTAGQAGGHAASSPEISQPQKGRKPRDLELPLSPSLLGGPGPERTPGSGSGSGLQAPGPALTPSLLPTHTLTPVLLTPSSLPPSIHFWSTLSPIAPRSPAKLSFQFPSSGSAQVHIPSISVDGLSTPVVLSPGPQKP
# Outline: as §1
# GABPA = biological target: T3, GABPA (Homo sapiens, UniProt Q06546 1-454); details: protein: recombinant; tags: N-terminal GST; dsDNA, one strand shown
# T3 sequence: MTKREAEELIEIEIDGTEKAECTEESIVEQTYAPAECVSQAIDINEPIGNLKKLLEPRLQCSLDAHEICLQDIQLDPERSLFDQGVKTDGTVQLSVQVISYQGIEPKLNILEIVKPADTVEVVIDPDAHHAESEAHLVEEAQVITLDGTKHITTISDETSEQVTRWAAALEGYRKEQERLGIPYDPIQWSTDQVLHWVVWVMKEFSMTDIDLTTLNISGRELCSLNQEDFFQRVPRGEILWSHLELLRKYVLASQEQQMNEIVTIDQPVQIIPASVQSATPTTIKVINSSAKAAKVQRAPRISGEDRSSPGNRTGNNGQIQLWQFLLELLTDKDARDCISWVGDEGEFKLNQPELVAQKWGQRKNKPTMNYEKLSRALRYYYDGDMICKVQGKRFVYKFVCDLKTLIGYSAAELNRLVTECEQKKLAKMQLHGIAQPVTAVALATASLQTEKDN
# Outline: as §1
# ERG = biological target: T4, ERG (Homo sapiens, UniProt P11308 1-479); details: protein: recombinant; tags: N-terminal GST; dsDNA, one strand shown
# T4 sequence: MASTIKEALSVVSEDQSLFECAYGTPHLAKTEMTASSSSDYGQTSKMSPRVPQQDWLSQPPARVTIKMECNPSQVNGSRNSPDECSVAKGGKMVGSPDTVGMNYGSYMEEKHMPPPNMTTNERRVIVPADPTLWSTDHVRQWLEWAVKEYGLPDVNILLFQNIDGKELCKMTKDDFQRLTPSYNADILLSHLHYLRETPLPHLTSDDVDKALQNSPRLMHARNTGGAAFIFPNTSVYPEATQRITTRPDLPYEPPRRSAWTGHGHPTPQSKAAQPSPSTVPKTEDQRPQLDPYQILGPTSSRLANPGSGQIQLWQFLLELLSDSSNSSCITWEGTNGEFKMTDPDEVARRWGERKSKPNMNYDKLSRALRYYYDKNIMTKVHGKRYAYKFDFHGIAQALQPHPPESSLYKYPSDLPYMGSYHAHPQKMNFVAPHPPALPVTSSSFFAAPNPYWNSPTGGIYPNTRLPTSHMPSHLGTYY
# Outline: as §1
# ELF1 = ELF1 (Homo sapiens, UniProt P32519 1-619); details: protein: recombinant; tags: N-terminal GST; dsDNA, one strand shown
# Chain of ELF1 (P32519 whole entry): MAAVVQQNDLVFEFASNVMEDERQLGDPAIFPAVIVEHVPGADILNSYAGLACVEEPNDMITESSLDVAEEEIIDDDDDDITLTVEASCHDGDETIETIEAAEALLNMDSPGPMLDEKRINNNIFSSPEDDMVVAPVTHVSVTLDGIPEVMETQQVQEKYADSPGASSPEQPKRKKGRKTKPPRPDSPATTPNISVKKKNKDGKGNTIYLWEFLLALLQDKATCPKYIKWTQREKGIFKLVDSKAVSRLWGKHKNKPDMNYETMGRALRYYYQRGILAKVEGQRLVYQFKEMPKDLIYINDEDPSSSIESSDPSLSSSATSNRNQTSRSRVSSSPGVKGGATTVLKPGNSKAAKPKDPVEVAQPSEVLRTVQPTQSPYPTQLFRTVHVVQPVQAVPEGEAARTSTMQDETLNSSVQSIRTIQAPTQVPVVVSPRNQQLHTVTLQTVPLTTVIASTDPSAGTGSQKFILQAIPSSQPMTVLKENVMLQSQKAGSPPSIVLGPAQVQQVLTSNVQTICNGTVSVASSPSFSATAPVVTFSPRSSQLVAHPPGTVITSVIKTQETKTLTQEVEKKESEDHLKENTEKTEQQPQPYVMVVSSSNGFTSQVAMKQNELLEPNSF
# Outline: as §1
# EHF = biological target: T5, EHF (Homo sapiens, UniProt Q9NZC4 1-300); details: protein: recombinant; tags: N-terminal GST; dsDNA, one strand shown
# T5 sequence: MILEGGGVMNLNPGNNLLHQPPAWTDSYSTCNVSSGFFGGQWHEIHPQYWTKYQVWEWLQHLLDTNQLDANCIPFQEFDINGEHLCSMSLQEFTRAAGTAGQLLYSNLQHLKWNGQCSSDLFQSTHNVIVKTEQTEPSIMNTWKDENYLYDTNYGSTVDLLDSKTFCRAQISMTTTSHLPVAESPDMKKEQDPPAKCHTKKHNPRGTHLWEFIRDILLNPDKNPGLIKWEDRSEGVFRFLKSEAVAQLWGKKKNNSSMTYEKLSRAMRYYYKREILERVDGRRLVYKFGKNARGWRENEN
# Outline: as §1
# SPI1 = SPI1 (Homo sapiens, UniProt P17947 1-270); details: protein: recombinant; tags: N-terminal GST; dsDNA, one strand shown
# Outline: as §1
# SPIB = SPIB (Homo sapiens, UniProt Q01892 1-262); details: protein: recombinant; tags: N-terminal GST; dsDNA, one strand shown
# Chain of SPIB (Q01892 whole entry): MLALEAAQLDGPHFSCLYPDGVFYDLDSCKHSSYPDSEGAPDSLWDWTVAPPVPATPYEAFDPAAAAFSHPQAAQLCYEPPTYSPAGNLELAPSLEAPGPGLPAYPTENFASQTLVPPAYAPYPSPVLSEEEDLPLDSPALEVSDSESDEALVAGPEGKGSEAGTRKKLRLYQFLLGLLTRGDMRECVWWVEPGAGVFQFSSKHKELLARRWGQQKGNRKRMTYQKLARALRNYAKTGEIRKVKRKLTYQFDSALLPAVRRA
# Outline: as §1
# ELK3 = biological target: T6, ELK3 (Homo sapiens, UniProt P41970 1-407); details: protein: recombinant; tags: N-terminal GST; dsDNA, one strand shown
# T6 sequence: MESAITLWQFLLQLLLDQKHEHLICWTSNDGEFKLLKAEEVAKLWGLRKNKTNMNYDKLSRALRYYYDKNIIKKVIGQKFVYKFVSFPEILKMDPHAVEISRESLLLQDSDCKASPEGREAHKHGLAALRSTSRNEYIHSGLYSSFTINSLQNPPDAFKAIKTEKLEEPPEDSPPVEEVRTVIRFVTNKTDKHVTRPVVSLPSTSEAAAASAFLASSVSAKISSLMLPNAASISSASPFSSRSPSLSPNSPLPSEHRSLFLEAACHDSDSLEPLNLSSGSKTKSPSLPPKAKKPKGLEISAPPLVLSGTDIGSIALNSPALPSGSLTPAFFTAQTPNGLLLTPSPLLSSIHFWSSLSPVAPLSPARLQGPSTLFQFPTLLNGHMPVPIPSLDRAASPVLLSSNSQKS
# Outline: as §1
# FEV = biological target: T7, FEV (Homo sapiens, UniProt Q99581 1-238); details: protein: recombinant; tags: N-terminal GST; dsDNA, one strand shown
# T7 sequence: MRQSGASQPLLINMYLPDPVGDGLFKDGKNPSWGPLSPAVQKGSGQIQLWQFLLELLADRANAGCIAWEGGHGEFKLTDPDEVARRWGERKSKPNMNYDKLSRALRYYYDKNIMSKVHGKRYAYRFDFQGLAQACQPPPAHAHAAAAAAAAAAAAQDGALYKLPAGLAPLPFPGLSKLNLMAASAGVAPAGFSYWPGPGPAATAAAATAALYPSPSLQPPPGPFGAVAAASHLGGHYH
# Outline: as §1
# ETV5 = ETV5 (Homo sapiens, UniProt P41161 1-510); details: protein: recombinant; tags: N-terminal GST; dsDNA, one strand shown
# Chain of ETV5 (P41161 whole entry): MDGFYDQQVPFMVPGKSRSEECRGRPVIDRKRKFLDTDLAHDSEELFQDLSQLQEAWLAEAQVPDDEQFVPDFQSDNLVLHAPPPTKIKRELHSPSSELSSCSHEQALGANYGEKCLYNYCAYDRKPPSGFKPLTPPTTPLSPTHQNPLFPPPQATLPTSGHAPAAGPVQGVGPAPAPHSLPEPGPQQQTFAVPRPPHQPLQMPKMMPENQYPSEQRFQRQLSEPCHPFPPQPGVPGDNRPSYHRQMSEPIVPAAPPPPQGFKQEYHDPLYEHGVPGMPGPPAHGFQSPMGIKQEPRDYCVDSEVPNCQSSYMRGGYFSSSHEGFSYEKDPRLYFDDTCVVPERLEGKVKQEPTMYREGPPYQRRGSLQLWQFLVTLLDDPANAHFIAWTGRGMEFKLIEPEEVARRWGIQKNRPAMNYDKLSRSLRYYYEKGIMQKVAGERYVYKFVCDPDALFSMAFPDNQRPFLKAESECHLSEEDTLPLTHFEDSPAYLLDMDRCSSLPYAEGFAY
# Outline: as §1
# HSF1 = HSF1 (Homo sapiens, UniProt Q00613 1-529); details: protein: recombinant; tags: N-terminal GST; chain copies: 3; dsDNA, one strand shown
# Chain of HSF1 (Q00613 whole entry): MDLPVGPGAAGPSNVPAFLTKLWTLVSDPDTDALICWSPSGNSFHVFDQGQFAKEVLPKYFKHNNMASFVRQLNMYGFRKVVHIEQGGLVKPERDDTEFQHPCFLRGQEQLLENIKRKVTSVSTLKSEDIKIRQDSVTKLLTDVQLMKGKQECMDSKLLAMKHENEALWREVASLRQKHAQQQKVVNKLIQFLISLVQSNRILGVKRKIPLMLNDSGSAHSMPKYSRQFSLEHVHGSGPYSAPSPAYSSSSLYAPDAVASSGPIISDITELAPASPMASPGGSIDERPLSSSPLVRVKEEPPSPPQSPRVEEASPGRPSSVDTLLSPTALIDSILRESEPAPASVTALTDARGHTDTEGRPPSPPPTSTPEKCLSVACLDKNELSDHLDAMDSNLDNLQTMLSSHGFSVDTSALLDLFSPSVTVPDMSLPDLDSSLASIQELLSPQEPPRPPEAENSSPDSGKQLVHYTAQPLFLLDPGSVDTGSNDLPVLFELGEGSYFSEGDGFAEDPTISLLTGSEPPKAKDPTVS
# Outline: as §1
# SPIC = biological target: T8, SPIC (Homo sapiens, UniProt Q8N5J4 1-248); details: protein: recombinant; tags: N-terminal GST; dsDNA, one strand shown
# T8 sequence: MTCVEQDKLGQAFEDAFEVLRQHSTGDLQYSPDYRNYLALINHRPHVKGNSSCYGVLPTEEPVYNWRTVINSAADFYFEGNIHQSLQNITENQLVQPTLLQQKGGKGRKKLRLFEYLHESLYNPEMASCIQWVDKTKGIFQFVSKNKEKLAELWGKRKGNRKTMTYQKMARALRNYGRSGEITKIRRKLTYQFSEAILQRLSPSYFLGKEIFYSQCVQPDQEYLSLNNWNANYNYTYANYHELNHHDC
# Outline: as §1
# ELF4 = ELF4 (Homo sapiens, UniProt Q99607 1-663); details: protein: recombinant; tags: N-terminal GST; dsDNA, one strand shown
# Chain of ELF4 (Q99607 whole entry): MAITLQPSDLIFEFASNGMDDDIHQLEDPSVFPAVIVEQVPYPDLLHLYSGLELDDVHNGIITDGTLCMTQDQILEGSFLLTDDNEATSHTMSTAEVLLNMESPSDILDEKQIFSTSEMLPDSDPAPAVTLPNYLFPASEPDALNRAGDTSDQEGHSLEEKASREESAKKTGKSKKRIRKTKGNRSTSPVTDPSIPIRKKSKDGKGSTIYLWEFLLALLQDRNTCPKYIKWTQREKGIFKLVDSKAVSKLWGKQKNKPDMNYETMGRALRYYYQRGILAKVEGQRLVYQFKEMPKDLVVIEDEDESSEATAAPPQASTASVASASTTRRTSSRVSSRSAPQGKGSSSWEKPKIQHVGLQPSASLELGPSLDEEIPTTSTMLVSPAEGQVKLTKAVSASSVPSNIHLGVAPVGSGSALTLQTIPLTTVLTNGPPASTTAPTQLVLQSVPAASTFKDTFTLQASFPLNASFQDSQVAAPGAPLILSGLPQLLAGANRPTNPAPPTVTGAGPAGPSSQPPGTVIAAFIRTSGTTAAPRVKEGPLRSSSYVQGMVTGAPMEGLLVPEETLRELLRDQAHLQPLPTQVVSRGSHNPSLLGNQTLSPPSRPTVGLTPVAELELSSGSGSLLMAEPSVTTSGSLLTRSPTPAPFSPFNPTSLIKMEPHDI
# Outline: as §1
# ELK4 = biological target: T9, ELK4 (Homo sapiens, UniProt P28324-2 1-405); details: protein: recombinant; tags: N-terminal GST; dsDNA, one strand shown
# T9 sequence: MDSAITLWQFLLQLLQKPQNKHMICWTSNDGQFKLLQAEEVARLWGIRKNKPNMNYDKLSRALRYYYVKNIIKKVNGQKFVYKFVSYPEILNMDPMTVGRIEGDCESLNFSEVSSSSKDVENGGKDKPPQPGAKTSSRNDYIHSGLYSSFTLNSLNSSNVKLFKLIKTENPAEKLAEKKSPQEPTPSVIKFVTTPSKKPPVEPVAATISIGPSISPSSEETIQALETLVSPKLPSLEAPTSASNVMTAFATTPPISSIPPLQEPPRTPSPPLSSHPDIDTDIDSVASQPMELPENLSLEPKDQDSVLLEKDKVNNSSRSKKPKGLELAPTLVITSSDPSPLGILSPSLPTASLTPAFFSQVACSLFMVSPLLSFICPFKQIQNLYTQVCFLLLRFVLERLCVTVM
# Outline: as §1
# ETV2 = biological target: T10, ETV2 (Homo sapiens, UniProt O00321 1-342); details: protein: recombinant; tags: N-terminal GST; dsDNA, one strand shown
# T10 sequence: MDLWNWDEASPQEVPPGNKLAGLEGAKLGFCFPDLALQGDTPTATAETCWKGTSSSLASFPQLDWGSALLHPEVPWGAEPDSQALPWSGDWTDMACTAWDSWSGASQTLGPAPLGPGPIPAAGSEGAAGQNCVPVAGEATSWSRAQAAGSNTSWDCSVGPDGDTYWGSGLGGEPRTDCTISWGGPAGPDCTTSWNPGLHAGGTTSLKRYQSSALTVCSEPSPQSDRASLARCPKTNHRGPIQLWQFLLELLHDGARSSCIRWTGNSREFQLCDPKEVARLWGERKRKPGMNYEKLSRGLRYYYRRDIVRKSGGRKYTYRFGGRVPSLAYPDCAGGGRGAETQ
# Outline: as §1
# CRX = CRX (Homo sapiens, UniProt O43186 1-299); details: protein: recombinant; tags: N-terminal GST; dsDNA, one strand shown
# Chain of CRX (O43186 whole entry): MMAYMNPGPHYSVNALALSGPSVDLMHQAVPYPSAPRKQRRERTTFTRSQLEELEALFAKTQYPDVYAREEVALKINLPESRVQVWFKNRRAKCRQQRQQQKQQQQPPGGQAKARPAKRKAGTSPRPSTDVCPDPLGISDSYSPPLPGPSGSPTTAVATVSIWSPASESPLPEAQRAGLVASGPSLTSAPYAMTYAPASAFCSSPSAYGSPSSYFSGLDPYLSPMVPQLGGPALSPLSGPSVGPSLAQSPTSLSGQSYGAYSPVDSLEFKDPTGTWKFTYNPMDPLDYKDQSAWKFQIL
# Outline: as §1
# ETV1 = ETV1 (Homo sapiens, UniProt P50549 1-477); details: protein: recombinant; tags: N-terminal GST; dsDNA, one strand shown
# Chain of ETV1 (P50549 whole entry): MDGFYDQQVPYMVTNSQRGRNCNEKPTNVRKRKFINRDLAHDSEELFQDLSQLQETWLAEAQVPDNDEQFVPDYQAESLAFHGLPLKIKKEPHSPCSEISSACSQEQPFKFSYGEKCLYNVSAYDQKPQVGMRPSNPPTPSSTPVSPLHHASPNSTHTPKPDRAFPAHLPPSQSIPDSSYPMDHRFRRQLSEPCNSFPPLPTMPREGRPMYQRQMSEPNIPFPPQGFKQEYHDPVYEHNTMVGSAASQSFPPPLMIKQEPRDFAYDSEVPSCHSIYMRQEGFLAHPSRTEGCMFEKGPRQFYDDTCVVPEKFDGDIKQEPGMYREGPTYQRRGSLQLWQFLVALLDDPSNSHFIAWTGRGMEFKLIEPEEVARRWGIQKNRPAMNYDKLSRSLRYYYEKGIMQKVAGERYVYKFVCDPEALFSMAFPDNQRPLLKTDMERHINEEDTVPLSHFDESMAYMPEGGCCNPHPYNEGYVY
# Outline: as §1
sequence,measurement,setting,value
TTATCA,binding signal,FLI1,"1.16 fold enrichment (6-mer frequency, TF over GST control)"
same,binding signal,ELK1,"1.15 fold enrichment (6-mer frequency, TF over GST control)"
same,binding signal,GABPA,"1.05 fold enrichment (6-mer frequency, TF over GST control)"
same,binding signal,ERG,"1.06 fold enrichment (6-mer frequency, TF over GST control)"
same,binding signal,ELF1,"1.15 fold enrichment (6-mer frequency, TF over GST control)"
same,binding signal,EHF,"1.02 fold enrichment (6-mer frequency, TF over GST control)"
same,binding signal,SPI1,"1.09 fold enrichment (6-mer frequency, TF over GST control)"
same,binding signal,SPIB,"1.1 fold enrichment (6-mer frequency, TF over GST control)"
same,binding signal,ELK3,"1.17 fold enrichment (6-mer frequency, TF over GST control)"
same,binding signal,FEV,"1.06 fold enrichment (6-mer frequency, TF over GST control)"
same,binding signal,ETV5,"1.05 fold enrichment (6-mer frequency, TF over GST control)"
same,binding signal,HSF1,"1.44 fold enrichment (6-mer frequency, TF over GST control)"
same,binding signal,SPIC,"1.12 fold enrichment (6-mer frequency, TF over GST control)"
same,binding signal,ELF4,"1.08 fold enrichment (6-mer frequency, TF over GST control)"
same,binding signal,ELK4,"1.2 fold enrichment (6-mer frequency, TF over GST control)"
same,binding signal,ETV2,"1.13 fold enrichment (6-mer frequency, TF over GST control)"
same,binding signal,CRX,"2.19 fold enrichment (6-mer frequency, TF over GST control)"
same,binding signal,ETV1,"1.06 fold enrichment (6-mer frequency, TF over GST control)"
